TGFb inhibitor – inhibitors of TGF-b signaling; HepG2 CAGA-GFP TGF-b/SMAD3 reporter, GFP fluorescence, 18 h; TGF-beta stimulated, 500 pg/mL final; Potency, µM (doses to about 46.1 µM), inactives show at the highest dose activity, negative = inhibition, actives largely listed as inhibitors; hit rate 1.2% among 410,000; AID 588855; further: potency means the concentration at half of the fitted maximal effect; on the % scale 0 is the no-effect control and ±100 the full control effect; nearly all actives have a fitted effect of over 65% in size
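TGF-beta reporter screen: HEPG2 CAGA-GFP, 1% FBS, 500 pg/mL TGF-beta final, 18 h; per-cell GFP summed per well; curves fitted and categorized by class.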
IL1B secr inh – blocks inflammasome-driven IL-1 beta release; THP-1 LPS/ATP IL-1B secretion, AlphaLISA, 16 h; hits give low values; activity change, % at 57.5 µM; hit rate 4.7% among 360,000; AID 743279; in the data active means activity change below about -50%; inconclusive means mostly about -30% to -49%; further: on the % scale 0 is the no-effect control and ±100 the full control effect
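Secreted IL-1B measured by AlphaLISA bead assay after 16 h compound exposure of THP-1 cells; compounds (final up to 57.5 uM) added 1 h before LPS (250 ng/mL) and ATP (1.25 mM) stimulation; lower signal means less secretion.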
TDP1 cell CPT – growth inhibition of DT40 Tdp1-/-;hTDP1 cells with camptothecin (screen for TDP1 inhibitors); chicken DT40 Tdp1-/-;hTDP1 cells + 20 nM CPT, ATP luminescence, 48 h; Potency, µM (titrated, usually from 46.2 µM), for the others: at the top dose activity change, negative = growth inhibition, most hits filed as inhibitors; hit rate 12% among 420,000; AID 686979; further: potency means the concentration at half of the fitted maximal effect; on the % scale 0 is the no-effect control and ±100 the full control effect; nearly all actives have a fitted effect of over 55% in size
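Chicken DT40 Tdp1-/- cells complemented with human TDP1, 400 cells/well, exposed to compounds plus 20 nM camptothecin for at least 48 h at 37 C; viability read as ATP content by CellTiter-Glo luminescence.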
TDP1 block – blocks human tyrosyl-DNA phosphodiesterase 1; Q9NUW8; recombinant TDP1, AlphaScreen DNA substrate cleavage; Potency, µM (titrated, usually from 130 µM), without a hit: top-dose activity change, negative = inhibition, usual class: inhibitors; hit rate 0.28% among 350,000; AID 485290; further: potency means the concentration at half of the fitted maximal effect; on the % scale 0 is the no-effect control and ±100 the full control effect; nearly all actives have a fitted effect of over 40% in size
Target sequence (Q9NUW8 whole entry, looked up): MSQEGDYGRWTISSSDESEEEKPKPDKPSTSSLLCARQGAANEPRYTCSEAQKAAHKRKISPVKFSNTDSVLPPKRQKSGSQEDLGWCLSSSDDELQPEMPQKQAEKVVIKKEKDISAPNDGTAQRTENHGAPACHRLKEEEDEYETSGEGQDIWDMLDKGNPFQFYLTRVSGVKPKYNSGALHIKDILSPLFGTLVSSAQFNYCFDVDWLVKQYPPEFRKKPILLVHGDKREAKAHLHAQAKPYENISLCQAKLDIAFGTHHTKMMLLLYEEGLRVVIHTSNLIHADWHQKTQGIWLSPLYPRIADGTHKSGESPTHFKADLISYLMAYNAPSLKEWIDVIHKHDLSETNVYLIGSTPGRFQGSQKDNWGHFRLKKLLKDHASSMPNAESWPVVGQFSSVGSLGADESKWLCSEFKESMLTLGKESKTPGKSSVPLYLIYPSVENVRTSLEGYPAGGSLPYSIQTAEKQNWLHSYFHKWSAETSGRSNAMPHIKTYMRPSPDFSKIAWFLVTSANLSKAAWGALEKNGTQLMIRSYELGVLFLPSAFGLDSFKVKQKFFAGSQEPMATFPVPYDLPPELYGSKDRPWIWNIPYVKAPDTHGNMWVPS
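Recombinant human Tdp1 (E. coli-expressed, 1 nM final) preincubated with compounds 15 min at room temperature, then 5'-biotin/3'-phosphotyrosine-FITC DNA substrate (15 nM final) added for 5 min. AlphaScreen beads (10 ug/ml final) added 10 min; cleavage lowers signal.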
TDP1 cell noCPT – qHTS for Inhibitors of human tyrosyl-DNA phosphodiesterase 1 (TDP1): qHTS in cells in absence of CPT; Potency, µM (titrated, usually from 46.2 µM), for inactives: at the top dose activity change, negative = growth inhibition, most hits filed as inhibitors; AID 686978, 2013; hit rate 15% among 420,000; DT40 Tdp1-/- hTDP1 cells, no CPT, ATP luminescence, 48 h; further: potency means the concentration at half of the fitted maximal effect; on the % scale 0 is the no-effect control and ±100 the full control effect; nearly all actives have a fitted effect of over 55% in size
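Chicken DT40 Tdp1-/- cells complemented with human TDP1, screened without camptothecin (DMSO vehicle only), 400 cells/well. Compounds pin-transferred, cells incubated at 37 °C for at least 48 hr. Growth read as ATP-dependent luminescence (CellTiter-Glo, 30 min at RT).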
HepG2 tox – counter-screen for TGF-b inhibitors: cytotoxicity in HepG2 cells | HepG2 CAGA-GFP viability, ATP luminescence, 18 h | Potency, µM (doses to about 46.1 µM), for inactives: top-dose activity change, negative = cytotoxicity, usual class: cytotoxic | hit rate 0.76% among 410,000; further: potency means the concentration at half of the fitted maximal effect
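CellTiter-Glo luminescence gave cytotoxicity after 18 hours at 37 degrees C. The cells were HepG2 CAGA-GFP in 1% FBS DMEM, stimulated with 500 pg/mL TGF-beta after compound addition. %Activity was normalised to no-cell wells (complete cell-killing) and DMSO (no toxicity), and curves were fitted and classified.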
The depositor's hits bear a star; i = inactive; ? = inconclusive; / = not tested or not shown; [ ] = dose if it differs, or a comment. Shown are actives, neighbours in structure and some others; about 18% of the full set was active somewhere. Unless noted, the call rests on the fitted dose curve; in most records, active means well fitted curve in the direction sought with a large enough effect; inconclusive means small, poorly fitted or top-dose-only effect, or another doubt; inactive means no such curve, though single readings can be large; an effect the other way counts as inactive or inconclusive.

SMILES | TGFb inhibitor | IL1B secr inh | TDP1 cell CPT | TDP1 block | TDP1 cell noCPT | HepG2 tox
CC(C)(C)N1CC(C(=O)Nc2cccc(Cl)c2Cl)CC1=O (stereo not given) | 16% | -69* | 26% | / | -7% | -14%
Cc1ccc(C(C)C)c(OCc2nc(-c3nonc3N)no2)c1 | -6% | ? | 16µM* | 2% | 7.3µM* | -20%
CCc1cccc(C)c1NC(=O)CN(C)Cc1cccc(F)c1 | 9% | 7 | ? | -1% | 16µM* | -18%
CC(=O)Nc1ccc2nc(SCC(=O)NCCOc3ccccc3)sc2c1 | -4% | 10 | 15µM* | 2% | 15µM* | 2%
CCCCN(C)C(=O)Cn1ncc2c3ccccc3n(CCC)c2c1=O | ? | -18 | ? | / | ? | -42%
COc1ccc(OCc2cc(C(=O)NCc3cccc(C)n3)no2)c(Cl)c1 | -10% | -13 | -24% | 2% | -24% | -33%
CC(=O)c1c(CC(=O)O)[nH]n(-c2nc3ccccc3s2)c1=O | -4% | 10 | ? | / | ? | -63%
CCC(C)Nc1nc2c(c(=O)n(C)c(=O)n2C)n1Cc1ccc(F)cc1 (stereo not given) | ? | 15 | 18µM* | 2% | ? | -32%
CC1Cc2ccccc2N1C(=O)COC(=O)/C=C/c1ccc(F)cc1 (stereo not given) | 0% | -5 | -15% | -3% | -28% | -1%
Cc1ccccc1OCCn1cc(C(=O)C(=O)N2CCOCC2)c2ccccc21 | -18% | -2 | -8% | 5% | ? | -10%
COC(=O)CCCn1cc(CN2CC(N3CCN(Cc4ccccc4F)CC3)CS2(=O)=O)nn1 (stereo not given) | / | 18 | -3% | / | -25% | /
COc1ccc(/C=C/C(=O)Nc2ccc(C(N)=O)cc2)cc1OC | 0% | 15 | 26% | -1% | -10% | -47%
Cc1cccc(CCNC(=O)C2CCCN(c3ncnc4c3nc3n4CCCCC3)C2)c1 (stereo not given) | -19% | -23 | -18% | 4% | ? | -22%
CC1Cc2cc(-c3csc(NC(=O)Cc4cccs4)n3)ccc2N1S(C)(=O)=O (stereo not given) | ? | -22 | ? | 7% | 23µM* | -15%
COc1cccc(CNC(=O)CN2C(=O)CSc3ccc(S(=O)(=O)N(C)C)cc32)c1 | ? | / | ? | 0% | -29% | -16%
COc1ccc(NC(=O)Cn2c(=O)n(Cc3ccccc3Cl)c(=O)c3cc(OC)c(OC)cc32)cc1OC | 8% | / | 3.3µM* | 2% | -25% | -45%
COc1ccc(C(=O)CSc2n[nH]c(C)n2)cc1[N+](=O)[O-] | -5% | 6 | 0% | 0% | -15% | -22%
CCCOc1ccc(CNC(=O)C2CCN(C(=O)c3sccc3-n3cccc3)CC2)cc1 | / | / | ? | 6% | ? | -37%
Cc1ccc(S(=O)(=O)NCCC(=O)NCCc2ccc(S(N)(=O)=O)cc2)cc1C | -9% | -2 | 3.3µM* | -2% | -23% | -3%
CCNC(=O)NC1c2ccccc2CSc2ccccc21 (stereo not given) | -12% | 8 | 4% | / | ? | 6%
COc1ccc(CN(C)CC(O)COC(c2ccc(OC)cc2)c2ccc(OC)cc2)cc1 (stereo not given) | ? | ? | ? | / | 23µM* | 22µM*
O=C1CN(C(=O)c2cccc(Br)c2)c2ccccc2N1 | -18% | 21 | 15µM* | 4% | 12µM* | -14%
NS(=O)(=O)c1ccc(CCNS(=O)(=O)c2ccc(Cl)s2)cc1 | -22% | 9 | ? | 0% | ? | -23%
COc1ccc(Cc2c(-c3ccco3)nc3ccc(Cl)cn23)c(C)c1 | 22µM* | -4 | ? | / | ? | -47%
Cc1ccc2c(c1)CCCN2C(=O)c1ccco1 | -9% | 13 | -22% | -1% | -4% | -23%
SMILES | TGFb inhibitor | IL1B secr inh | TDP1 cell CPT | TDP1 block | TDP1 cell noCPT | HepG2 tox
CNC(=O)[C@]1(C)C[C@H]1[C@H](NC(=O)[C@]1(C)C[C@H]1[C@H](NC(=O)[C@]1(C)C[C@H]1[C@H](NC(=O)[C@]1(C)C[C@H]1[C@H](NC(=O)OCc1ccccc1)c1ccccc1)c1ccccc1)c1ccccc1)c1ccccc1 | / | / | / | 6% | / | /
CC1CCc2c(sc3ncn4c(SCC(=O)NCc5ccco5)nnc4c23)C1 (stereo not given) | -2% | 4 | ? | -2% | 21µM* | -2%
COc1cc2nc(N(C)CCCNC(=O)[C@@H]3CCCO3)nc(N)c2cc1OC | / | / | / | 6%[56.1 µM] | / | /
O=C(Nc1ccsc1C(=O)NC1CCCCC1)c1ccccc1 | -11% | 0 | ? | -2% | 21µM* | -2%
CCC1CCCCN1CCCNC(=O)c1cn(C)c2ccc(S(=O)(=O)N(C)C3CCCCC3)cc2c1=O (stereo not given) | -9% | 0 | ? | 2% | ? | -29%
Cc1ccc(S(=O)(=O)NC(CC(=O)O)c2ccccc2)cc1 (stereo not given) | -15% | 19 | -9% | 0% | 0% | -1%
Cc1cccc(N2CCN(CCCNc3ncnc4onc(-c5ccc(F)cc5)c34)CC2C)c1 (stereo not given) | ? | / | ? | 6% | 21µM* | -17%
CC(=O)c1cc2ccc(O)cc2oc1=O | 1% | -9 | -2% | -2% | 6% | 14%
O=C(Nc1ccc(C(=O)O)cc1)/C(=C\C=C\c1ccccc1)NC(=O)c1ccccc1Cl | 3% | i | 10% | 5% | -11% | 7%
CCOC(CCNC(=O)c1cc2c(=O)[nH]c3ccccc3c2s1)OCC | 20% | -12 | ? | / | ? | 0%
Cc1ccc(S(=O)(=O)NCC(Nc2cccc(Cl)c2)c2ccccc2)cc1 (stereo not given) | 11µM* | / | 18µM* | 2% | ? | 18µM*
Cc1cc(NCCN(C)C)n2nc(-c3cccs3)cc2n1 | -4% | -100* | -8% | 5% | -24% | 2%
COc1ccc(/C=N/NC(=O)c2ccc3nc[nH]c3c2)c(OC)c1 | 0% | -4 | 4.6µM* | 2% | ? | 3%
Cc1cc2c(c(-c3cnccn3)c1)OC(CNC(=O)c1cc(C(C)C)[nH]n1)C2 (stereo not given) | / | / | -24% | / | -23% | /
COc1cccc(/C=N\NC(=O)c2ccc(Cn3cc(Br)c([N+](=O)[O-])n3)o2)c1O | ? | 167 | ? | 0% | 3.3µM* | -7%
Cc1ccc(S(=O)(=O)N2CCOCC2)cc1NC(=O)COC(=O)c1ccc(Br)o1 | -6% | 2 | -25% | / | 1% | -1%

Assay outcomes (PubChem BioAssay)
